Measurements: PubChem BioAssay
Unmarked numbers belong to inactive results. The rule behind the calls is not given here. Where a SMILES comes first, the peptide text is derived from it. The star is where a group is joined. Boc = CC(C)(C)OC(=O)*

biological target: Pantothenate synthetase (Mycobacterium tuberculosis (strain ATCC 25618 / H37Rv)) (UniProt P9WIL5); assay: Recombinant Mtb pantothenate synthetase (PanC) inhibitors, coupled enzyme, confirmatory (AID 375); conditions: coupled enzyme assay; at 10 µM, active compounds read high;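 note: 0% = full reaction with vehicle and 100% = no enzyme background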
Sequence (P9WIL5 whole entry, looked up): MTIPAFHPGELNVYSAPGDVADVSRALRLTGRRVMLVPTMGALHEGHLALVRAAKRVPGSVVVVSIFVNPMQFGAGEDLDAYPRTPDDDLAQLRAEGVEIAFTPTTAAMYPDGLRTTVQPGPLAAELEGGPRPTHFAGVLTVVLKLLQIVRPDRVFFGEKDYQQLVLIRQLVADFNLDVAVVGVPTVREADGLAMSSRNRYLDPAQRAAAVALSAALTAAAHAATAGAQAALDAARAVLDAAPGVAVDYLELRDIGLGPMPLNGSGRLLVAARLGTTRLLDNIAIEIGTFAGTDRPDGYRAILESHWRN

Structure (SMILES)	inhibition [%]
CCN(CC)c1ccc(-c2nn3c(-c4cccnc4)nnc3s2)cc1	4
COc1ccc2cc(C(c3nnnn3C(C)(C)C)N3CCc4ccccc4C3)c(=O)[nH]c2c1 (stereo not given)	11
O=C(CS(=O)(=O)Cc1ccccc1)Nc1nc2ccccc2s1	0
CC1Cc2ccccc2N1S(=O)(=O)c1ccc2c(c1)n(C)c(=O)c(=O)n2C (stereo not given)	0
O=C(Nc1ccc2c(c1)OCO2)c1ccc(CN2CCOCC2)cc1	1
COC(=O)c1ccccc1NC(=O)N1CCCC1	0
COc1cc(NS(=O)(=O)c2ccc(N)cc2)nc(OC)n1	0
Cc1cc(NC(=O)C(C)(C)C)no1	0
CC(C)CC(NC(=O)OC(C)(C)C)C(=O)NC(C(=O)NC(C)C(N)=O)C(C)C (stereo not drawn) (Boc-Leu-Val-Ala-NH2; configuration not given here)	16
Cc1[nH]nc(-c2ccc(O)c(C)c2O)c1-c1cnn(-c2ccccc2)c1	0
COc1ccc(NC(=O)C(C)NS(=O)(=O)c2ccccc2)cc1Cl (stereo not given)	10
CCCCN(CC)CCCNC(=O)CS(=O)(=O)Cc1nc(-c2cccc(OC)c2)oc1C	0
CNC(=O)CC(C(=O)O)c1ccc(OCC(C)C)cc1 (stereo not given)	1
COC(=O)c1nn(-c2ccc(-c3ccccc3)cc2)cc1O	0
Cc1cccc(C(=O)N2CCC(n3nnc4cc(F)ccc43)CC2)c1	0
Cc1nc(CCNC(=O)c2ccccc2)cs1	0
CC(=O)Nc1cccc(NC(=O)CSc2nnnn2C)c1	0
COc1ccc(OC)c(NC(=O)CSc2ncccc2C(=O)O)c1	0
N#CCCn1ccc(NC(=O)c2ccc(Cl)cc2)n1	0
Cc1ccc(-c2nnc(-c3ccc(Br)cc3)o2)o1	0

Structure (SMILES)	inhibition [%]
COc1ccc(/C=N/n2cnnc2SCc2ccc(OC)cc2)cc1	0
CCOc1ccc(C(=O)Cc2ccc3oc(C(=O)O)cc3c2)c(O)c1	7
O=C(/C=C1\NC2(CCCC2)Cc2ccccc21)N1CCOCC1	0
Cc1cc(-c2ccccc2)c2nncn2n1	3
CCC(C)(C)n1nnnc1C(c1ccccc1OC)N1CCSCC1 (stereo not given)	5
O=C(Nc1cccc(C(=O)N2CCOCC2)c1)c1cccnc1	0
CCn1c(Cc2ccccc2)nnc1SCC(=O)Nc1ccc(N2CCOCC2)c(Cl)c1	6
Cc1ccc2nc(NC(=O)C3CCN(S(=O)(=O)c4cccc5nsnc45)CC3)sc2c1	4
COc1ccc(C)cc1NC(=O)CNC(=O)Cn1ccc2ccccc2c1=O	5
c1ccc(-c2nnc(-c3ccco3)n2-c2ccccc2)cc1	0
Nc1[nH]nc2nc(N3CCCC3)nc(-c3ccccc3)c12	0
CC(C)(C)C1=C[C@@H](CO)C[C@@H](CO)C1	0
O=C1NC(c2cccnc2)C(C(=O)c2cccs2)C(O)(C(F)(F)F)N1 (stereo not given)	6
CC(C)CCNC(=O)C(c1cccs1)N(CC1CCCO1)C(=O)Cn1nnc2ccccc21 (stereo not given)	0
O=C(NCc1ccc2c(c1)OCO2)C1CCCN(S(=O)(=O)c2cccnc2)C1 (stereo not given)	0
COc1ccc(N=C2C(=O)Nc3ccccc32)cc1	0
Cc1cc(=O)oc2cc(OCC(=O)OCC(=O)N3CCc4ccccc43)ccc12	3
CCCn1c(SCC(=O)Nc2nnc(-c3ccccc3)s2)nnc1-c1ccccn1	0
Cc1cccc(-c2nnc(SCC#N)n2-c2cccc(Cl)c2)c1	0
Cc1ccc(C2N(c3ccc(Cl)c(Cl)c3)C(=O)C3CCCN32)o1 (stereo not given)	6
